# Sampled rows, rich in hits. Any-hit rate of the full collection: about 1.1%.
# AGP1-GFP MLPCN: yeast TOR pathway AGP1-GFP modulation; S. cerevisiae AGP1-GFP multiplex flow cytometry, 3 h; GFP as percent of DMSO wells; AID 2066; GFP response vs DMSO, % at 10 µM; actives 0.02% (n = 320,000);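 active = GFP response relative to DMSO above a set limit, near screen average plus 3 SD, cut at about 150% in these data; inconclusive = fewer than 70 cells counted for the yeast strain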;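 note: median GFP channel fluorescence of the gated AGP1 strain per well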
# RPL19A-GFP yeast: yeast TOR pathway RPL19A-GFP modulation; S. cerevisiae RPL19A-GFP strain, flow cytometry, 3 h; stronger effect = lower value; percent response vs DMSO, % at 10 µM; actives 0.3% (n = 330,000);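 active = percent response vs DMSO below 50%; inconclusive = fewer than 70 events counted for the yeast strain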;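 note: median channel GFP fluorescence of the barcoded RPL19A-GFP strain; lower means less RPL19A-GFP as with rapamycin TOR inhibition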
# MEP2 TOR yeast: modulators of TOR pathway MEP2-GFP in S. cerevisiae | S. cerevisiae MEP2-GFP strain, flow cytometry GFP, 3 h; 100% = DMSO control level | GFP response vs DMSO, % at 10 µM | actives 0.51% (n = 330,000) | AID 2016;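 active = GFP response versus DMSO above a set limit, roughly screen mean plus 3 SD, cut at about 180% in these data; inconclusive = fewer than 70 cells counted for a yeast strain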;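 note: median GFP fluorescence of the barcode-gated MEP2-GFP cells per well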
# CIT2 TOR yeast: modulators of TOR pathway CIT2-GFP in S. cerevisiae | S. cerevisiae CIT2-GFP strain, flow cytometry, 3 h; 100 means same as DMSO wells | GFP response vs DMSO, % at 10 µM | actives 0.065% (n = 320,000);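 active = GFP response relative to DMSO above a set limit, near the screen mean plus 3 SD, cut at about 150% in these data; inconclusive = Fewer than 70 cells measured for a yeast strain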;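 note: ratio of well median GFP fluorescence to mean of DMSO wells on the plate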
# LAP4 TOR yeast: modulators of TOR pathway LAP4-GFP in S. cerevisiae. S. cerevisiae LAP4-GFP multiplex, flow cytometry GFP, 3 h; median GFP as percent of DMSO wells. GFP response vs DMSO, % at 10 µM. actives 0.34% (n = 320,000). AID 2023;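 active = GFP response vs DMSO above a set limit, about the screen mean plus 3 SD, cut at about 150% in these data; inconclusive = under 70 cell events counted for the yeast strain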
# VLA-4 inh: inhibition in a human VLA-4 binding assay; P13612; AID 2557; actives 0.2% (n = 330,000); VLA-4 expressing cells, ligand binding flow cytometry; inhibition, % (about 7 µM as worked out from the volumes in the protocol); in the data active = inhibition above about 50%
# VLA-4 mod pick: confirmation of allosteric modulators of human VLA-4 integrin. U937 cells, HUTS-21 LIBS mAb binding, flow cytometry; LDV ligand present at threefold Kd. shares compounds with VLA-4 inh. actives 2% (n = 1,300). inhibition, % at 6.7 µM; in the data active = inhibition above about 40%
# Hits are given with their value; – = inactive; ? = inconclusive; · = no result given; ! = a repeat was not active; [ ] = remark or other dose.
SMILES,AGP1-GFP MLPCN,RPL19A-GFP yeast,MEP2 TOR yeast,CIT2 TOR yeast,LAP4 TOR yeast,VLA-4 inh,VLA-4 mod pick
COc1cc2sc(-c3ccccc3OC)c(-c3ccc(OCCN4CCCCC4)cc3)c2cc1OC,–,–,–,–,–,–,–
Cc1cc(NC(=O)CSCC(=O)OCC(=O)c2cccc(Br)c2)no1,–,–,–,–,–,–,·
CNS(=O)(=O)c1cc(-c2nnc(N3CCOCC3)c3ccccc23)ccc1C,–,–,–,–,–,–,·
O=C(CCCc1nc(-c2ccccc2Cl)no1)N1CCOCC1,–,–,–,–,–,–,·
O=C(COc1ccc(/C=N/NC(=O)c2cc3ccccc3o2)cc1Cl)Nc1ccccc1,–,–,–,–,–,78,61
COCCN(CC(=O)Nc1cccc(C)c1C)C(=O)Cn1c(=O)cnc2ccccc21,–,–,–,–,–,–,·
CC1CCCC(C)N1CCCNC(=O)c1ccc2nc(N3CCCCC3)sc2c1 (configuration not stated),–,–,–,–,–,51,–
CCOc1ccc(N(CC(=O)Nc2ccc(C)c(C)c2)S(=O)(=O)c2c(C)[nH]c(=O)[nH]c2=O)cc1,–,–,–,–,–,–,–
COc1ccc(-n2c(Cc3cc(=O)[nH]c(=O)[nH]3)nnc2SCc2ccccc2)cc1,–,–,–,–,–,51,–
CC(C)NC(=O)c1nc2c(nnn2Cc2cccc(Cl)c2)c(=O)[nH]1,–,–,–,–,–,–,·
COC(=O)c1sc(NC(=O)C2c3ccccc3Oc3ccccc32)c(C(=O)OC)c1C,–,–,–,–,–,–,–
CCCc1cc(=O)[nH]c(SCC(=O)Nc2nc3ccc(OCC)cc3s2)n1,–,–,–,–,–,51,–
CCOc1ccc(S(=O)(=O)N2CCCCC2)cc1NS(=O)(=O)c1cccs1,–,–,–,–,–,–,·
CCCCC[C@@H]1C=C(C(=O)O)[C@H](c2ccc(OC)c(OC)c2)N1S(=O)(=O)c1ccc(C)cc1,–,–,–,–,–,–,–
O=C(NC1CCN(S(=O)(=O)c2ccccc2)CC1)c1ccc(F)cc1,–,–,–,–,–,–,·
O=C(OCCOc1ccc(F)cc1)c1ccc(S(=O)(=O)N2CCCC2)cc1,–,–,–,–,–,–,·
Cc1cc(C)n(CC(O)CN2C(=O)NC(C)(C)C2=O)n1 (configuration not stated),–,–,–,–,–,54,–
CCOc1ccc(N(CC(=O)Nc2ccc(CC)cc2)S(=O)(=O)c2c(C)[nH]c(=O)[nH]c2=O)cc1,–,–,–,–,–,–,·
CCCCC[C@@H]1C=C(C(=O)O)[C@H](c2cccc(C)c2)N1S(=O)(=O)c1ccc(C)cc1,–,–,–,–,–,–,–
CC(C)C(NS(=O)(=O)c1ccc2c(c1)oc(=O)n2C)C(=O)N1CCN(c2ccccc2F)CC1 (configuration not stated),–,–,–,–,–,53,–
CCOc1ccc(S(=O)(=O)N2CCCCC2)cc1NC(=O)Cc1ccsc1,–,–,–,–,–,–,·
Cc1ccc(N(CC(=O)NCc2ccco2)C(=O)CCC(=O)Nc2ccccn2)c(C)c1,–,–,–,–,–,–,·
O=C(COCc1cc(-c2ccc3c(c2)OCO3)on1)N1CCN(c2ccccc2)CC1,–,–,–,–,–,–,·
Cc1ccc2[nH]cc(C(=O)CN3CCN(C)CC3)c2c1,–,–,–,–,–,–,·
O=C(Nc1ccc2c(c1)OCCO2)C(=O)NC1CC1,–,–,–,–,–,–,·
C#C[C@]1(O)CCC2C3CCC4=Cc5oncc5CC4(C)C3CCC21C (some centres not stated),–,–,–,–,–,–,·
O=C(Cn1c(=O)oc2ccccc21)Nc1n[nH]c(=S)s1,–,–,–,–,–,–,·
